Among all 410,000 compounds or so, about 18,000 (4.4%) were called active. Not shown: some 7% with an inconclusive outcome. For the sample, actives were picked, then their nearest neighbours and some compounds at random. Values without a mark were called inactive. Rule as the data show it: active = activity change below about -60%; inconclusive = no clear call, values can overlap the other calls; inactive = above about -39%.
Assay: qHTS Assay for inhibitors of the human cytomegalovirus (HCMV)
Conditions: HFF cells, HCMV-luciferase reporter, 72 h; at 57.5 µM; stronger effect = lower value
In short: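 Screen run at 2 compound doses on HFFs infected with reporter HCMV, MOI 1 PFU/cell. Luciferase activity from cell lysates at 72 h post infection gave inhibition relative to buffer-only and Salinomycin wells.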
% is scaled to controls: 0 for no effect and ±100 for the full control effect.

Compound | activity change, negative = inhibition
Cc1cc(C)n(C(=O)c2ccc(C)c(S(=O)(=O)N3CCOCC3)c2)n1 | -11.1%
O=C(NCc1nnnn1-c1ccc(Cl)cc1)c1ccc2c(c1)OCO2 | 21%
O=C(Nc1ccc(Cl)cc1)c1csc([C@@H]2O[C@H](CO)[C@H](O)[C@H](O)[C@H]2O)n1 | 16.2%
Cc1ccc(C)c(NC(=O)c2ccc3nccnc3c2)c1 | -67% (active)
O=C(Nc1cccn(Cc2ccccc2Cl)c1=O)NC1CCCCC1 | -37.7%
CCN(CC)P(=O)(Oc1cccc(C)c1)N(CC)CC | -101% (active)
CSc1ccc(CCNC(=O)C2CCN(c3nnc(-n4cccc4)s3)CC2)cc1 | -19.1%
Cc1cccc(OCC(=O)N(Cc2ccc(C(C)C)cc2)Cc2ccco2)c1C | -2.95%
C/C(CC(=O)NC(C)(C)C)=N\NC(=O)c1ccco1 | 16.9%
Cc1coc(C)c1C(=O)CC1(O)C(=O)N(C)c2ccc(Cl)cc21 (stereo not given) | 0%
CCOC(=O)CN1C(=O)C(O)(CC(=O)c2ccccn2)c2ccccc21 (stereo not given) | 12.1%
CCNC(=O)C1CCCN(C(=O)c2ccc(OC)cc2OC)CC1 (stereo not given) | -11.4%
CCOC(=O)c1c(S(=O)(=O)NCC(=O)Nc2ccc(Cl)c(C(F)(F)F)c2)c(C)n(C)c1C | -27.1%
CS(=O)(=O)c1ccc(-c2nnc(NC(=O)c3ccc4c(c3)OCCO4)o2)cc1 | -0.462%
Cc1ccc(CCN2CC(C(=O)NCCc3ccccc3)CC2=O)cc1 (stereo not given) | -5.82%
CCC1NC(=O)c2cccnc2-n2c1nc1ccc(C)cc1c2=O (stereo not given) | -2.47%
COc1cc(OC)cc(C(=O)Nc2c(C(=O)Nc3ccc(F)cc3)oc3ccccc23)c1 | -7.35%
COC(=O)c1sc2ncccc2c1-n1c(C)ccc1C | -10.3%
O=C(NCCCN1CCCCC1)C1CC(=O)N(CCc2ccccc2)C1 (stereo not given) | 0.846%
CC1CCC(C(C)C)C(=O)/C1=C\c1ccc(NC(=O)CCC(=O)O)cc1 (stereo not given) | -26.4%
Cc1nn(CC(=O)N2CCN(c3cccc(C(F)(F)F)c3)CC2)c(=O)c2cc3sccc3n12 | 2.88%
CCC(c1nnnn1C1CCCC1)N(Cc1cccs1)Cc1cc2cccc(C)c2[nH]c1=O (stereo not given) | -63.3% (active)

Compound | activity change, negative = inhibition
CC(Oc1ccc(Cl)cc1)C(=O)Nc1ncccn1 (stereo not given) | -1.17%
Cc1cccc(CSc2nc3ccncc3n2CC(=O)N(C)C2CCCCC2)c1 | 19.5%
Cc1nc(N2CCOCC2)c2c(C(=O)NCc3cccc(Cl)c3)c(C)oc2n1 | -10.3%
COCCNC(=O)c1ccc(-n2c(SCc3cccnc3)nc3ccccc3c2=O)cc1 | -38.3%
COc1cccc2c1cc1c(=O)n(CC(=O)N3CCN(c4cccc(Cl)c4)CC3)nc(C)n12 | 50.4%
COc1ccc(-c2nc3ccccc3s2)cc1NC(=O)COc1ccccc1C | 47.9%
CN(C)C(CNC(=O)c1cccc(C#N)c1)c1ccco1 (stereo not given) | -2.12%
CCC(=O)N1CCc2cc(Br)cc(S(=O)(=O)NCc3ccc(Cl)cc3)c21 | -9.15%
Cc1cccc(S(=O)(=O)c2cn(Cc3ccccc3)c3cc(N4CCOCC4)c(F)cc3c2=O)c1 | 17.2%
CC(=O)Nc1cccc(NC(=O)c2ccc3c(c2)CCN3S(C)(=O)=O)c1 | 40.6%
CC1=Nc2cc(C(=O)N3CCC(C)CC3)ccc2Sc2ccc(Cl)cc21 | -34.1%
Cc1cccc2cc(CN(Cc3nnnn3Cc3ccccc3)C3CCCC3)c(=O)[nH]c12 | -5.56%
O=C(Nc1ccccc1N1CCCCC1)c1ccc2nccnc2c1 | -62.2% (active)
Cc1cc(C)cc(NS(=O)(=O)c2ccc(Oc3ncc(C(F)(F)F)cc3Cl)cc2)c1 | -17.1%
N#Cc1ccc(CC(O)c2nc(C(=O)Nc3ccccc3)cs2)cc1 (stereo not given) | -100% (active)
Cc1ccc(CNC(=O)C2CCCN2C(=O)NCc2ccccc2)cc1 (stereo not given) | 1.11%
OC(c1ccccc1)(c1ccccc1)C1CCN(CCCOc2ccccc2)CC1 | 2.18%
CSc1ccccc1NC(=O)CCS(=O)(=O)c1nc(-c2cccs2)cc(C(F)(F)F)n1 | 3.11%
COc1cccc(CNC(=O)CN2C(=O)CCc3cc(S(=O)(=O)N4CCOCC4)ccc32)c1 | 7.53%
Cc1c(NC(=O)Nc2ccc(F)c(Cl)c2)c(=O)n(-c2ccccc2)n1C | 1.88%
CCc1ccc(NC(=O)c2sc3nc4c(cc3c2N)CN(CC)CC4)cc1 | -27.1%
Cc1oc2ncnc(N3CCCCC3)c2c1C(=O)N1CCN(c2cccc(Cl)c2)CC1 | 2.67%

Compound | activity change, negative = inhibition
O=C(Nc1cccn(Cc2c(Cl)cccc2Cl)c1=O)c1ccc(Cl)cc1 | -83.3% (active)
O=C(NCCc1ccc(F)cc1)c1ccc2nccnc2c1 | 104%
CCOc1ccc(C(=O)c2cn(Cc3ccccc3OC)c3ccc(F)cc3c2=O)cc1 | -39%
CCOC(=O)c1ccccc1NC(=O)c1nn(-c2ccc(OC)c(Cl)c2)c(=O)c2c1c1ccccc1n2C | 11.6%
Cc1cccc(NC(=O)C2CCN(S(=O)(=O)c3c(C)noc3/C=C/c3ccco3)CC2)c1 | -40%
O=C(Nc1ccc(Cl)cc1)c1csc(C(O)c2cccc(C(F)(F)F)c2)n1 (stereo not given) | -20.2%
Cc1nc(-c2nnc(SCC(=O)Nc3cc(C(F)(F)F)cc(C(F)(F)F)c3)n2C)cs1 | 18.5%
CCOC(=O)CNC(=O)N1Cc2cc(N3CCCCC3)ccc2-n2nncc2C1 | -62.1% (active)
CCN(CC)c1ccc2oc(=O)c(C)nc2c1 | -70.4% (active)
COc1ccc(-c2nc(CN3CCC(C(=O)NCc4ccccc4)CC3)c(C)o2)cc1OC | 1.58%
CC1=CC(=C(C#N)c2nc3ccccc3s2)C=C(C)N1c1ccc(F)cc1F | -64.6% (active)
COc1cccc2cc(C(=O)NCc3ccc(C)cc3)c(=N)oc12 | -3.52%
CC(=O)N1c2ccc(S(=O)(=O)N3CCCCCC3)cc2CC1C(=O)NCc1ccccc1C (stereo not given) | 8.34%
COc1cccc(/C=N/Nc2ncc(C(F)(F)F)cc2Cl)c1O | -102% (active)
CC(=O)N1CCCc2cc(S(=O)(=O)N3CCC(C(=O)NCc4ccc(C)cc4)CC3)ccc21 | -4.1%
O=C(NC1CCCCC1)N1Cc2cc(N3CCCCC3)ccc2-n2nncc2C1 | 40.9%
Cc1ccc(NC(=O)CS(=O)CC(=O)N(c2ccccc2)C(C)C(=O)NC2CCCC2)cc1 (stereo not given) | 4.37%
O=c1[nH]c2ccccc2n1C1CCN(C(c2ccccc2)c2nnnn2Cc2ccccc2)CC1 (stereo not given) | -93.7% (active)
CCOC(=O)/C=C/C(=O)OCC(=O)NC(c1ccccc1)c1ccccc1 | -66.5% (active)
CC(C)C(c1nnnn1Cc1ccccc1)N1CCC(C(N)=O)CC1 (stereo not given) | 55.3%
Cc1cccc(-c2nnc(SCC(=O)N3CCCc4ccccc43)o2)c1 | -13.3%
C=CS(=O)c1sc(Cl)c(N2CCOCC2)c1[N+](=O)[O-] (stereo not given) | -29.1%

Compound | activity change, negative = inhibition
CSc1nc2ccc(C)cc2c(=O)n1-c1cccnc1 | -87.3% (active)
Cc1cc(C(=O)COC(=O)c2cccs2)c(C)n1-c1c(C)n(C)n(-c2ccccc2)c1=O | -1.04%
CCc1ccc(C(=O)CC2(O)C(=O)N(CCc3ccccc3)c3ccc(Br)cc32)cc1 (stereo not given) | -104% (active)
O=C1[C@@H]2C(Cc3ccc(O)cc3)NC3(C(=O)Nc4ccc(F)cc43)[C@@H]2C(=O)N1c1ccc(F)cc1 (stereo not given in full) | 5.54%
Cc1cc(NC(=O)CC(C)C)cc(-c2nc3ncccc3o2)c1O | 5.83%
Cc1noc(/C=C/c2ccco2)c1S(=O)(=O)N1CCC(C(=O)Nc2ccc(Cl)cn2)CC1 | -79.9% (active)
CN(C)S(=O)(=O)c1ccc(C(=O)N(Cc2cccnc2)c2nc3c(F)cc(F)cc3s2)cc1 | 0%
CC1=C(C(=O)OCc2ccc(C)cc2)C(c2c(Cl)cccc2Cl)CC(=O)N1 (stereo not given) | -18.7%
Cc1ccc2c(c1)C(O)(CC(=O)c1cccc(-n3cccc3)c1)C(=O)N2 (stereo not given) | -9.59%
COc1cccc(C(=O)NCC(=O)OCc2cc(=O)n3ccsc3n2)c1 | 8.23%
CN(C)C(CNC(=O)c1cc(Br)c(Br)s1)c1ccco1 (stereo not given) | -67.9% (active)
CC(=O)Nc1ccc(NC(=O)CCCc2nc(-c3ccc(C(C)(C)C)cc3)no2)cc1 | -87.3% (active)
Cn1c(=O)c2c(-c3ccccc3Br)n(Cc3ccccc3)cc2n(C)c1=O | -17.1%
Cc1cccc(OP(=O)(Nc2c(C)n(C)n(-c3ccccc3)c2=O)Oc2cccc(C)c2)c1 | -36.3%
COc1ccccc1-c1cc(C(F)(F)F)nc(S(=O)(=O)CCCC(=O)Nc2cc(C)ccc2O)n1 | 7.44%
Cc1cccc(N=C2NC(=O)/C(=C/c3cn(C)c4ccccc34)S2)c1 | -80% (active)
O=C(Nn1c(-c2ccc(Cl)cc2)nc2ccccc2c1=O)c1cccnc1Cl | -11.2%
CCCc1nn2c(=O)cc(COC(=O)c3ccc(NC(=O)COc4ccc(F)cc4)cc3)nc2s1 | -24.2%
O=C(OCCN1CCOCC1)C1(c2ccccc2)CCCCC1 | -71.6% (active)
